PubChem BioAssay AID1159580 (chemical genetic matrix, 2015)
Where “and” joins values, the source holds several entries; their conditions need not be identical. Equal values may be shown once. Out of some 5,500 compounds screened, about 2,000 (36%) were called active. Not shown: some 18% with an inconclusive outcome. Rule as the data show it: active = normalized growth mostly below about 0.91 (no sharp cut-off); inconclusive = no clear call, values can overlap the other calls; inactive = mostly above about 0.92. Some of the results follow.

Test: chemical genetic growth profiling, strain panel (AID 1159580);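 also: tested at 20 µM; growth read once vehicle control cultures reached saturation at 30 °C; 1 = growth at the plate median or of vehicle wells; lower values mean less growth of the strain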
Settings: S. cerevisiae deletion strains, growth OD

Measured: normalized growth

O=S(=O)(O)CCS
inactive: locus YAL013W, strain DEP1, hits give low values 1.01 | locus YAL021C, strain ccr4, hits give low values 0.983 | locus YAL026C, strain drs2, hits give low values 1 | locus YAL030W, strain snc1, hits give low values 0.993 | locus YBL061C, strain skt5, hits give low values 0.966 | locus YBR009C, strain hhf1, hits give low values 1.01 | locus YBR021W, strain FUR4, hits give low values 1.01 | locus YBR023C, strain chs3, hits give low values 0.989 | locus YBR171W, strain sec66, hits give low values 0.976 | locus YBR229C, strain ROT2, hits give low values 1.01 | locus YBR231C, strain swc5, hits give low values 1.01 | locus YBR279W, strain paf1, hits give low values 0.986 | locus YCL016C, strain dcc1, hits give low values 0.976 | locus YCL029C, strain bik1, hits give low values 0.993 | locus YCL069W, strain vba3, hits give low values 0.979 | locus YCR088W, strain abp1, hits give low values 0.985 | locus YDL005C, strain med2, hits give low values 0.949 | locus YDL035C, strain GPR1, hits give low values 1.02 | locus YDL040C, strain nat1, hits give low values 0.999 | locus YDL074C, strain BRE1, hits give low values 1.05 | locus YDL101C, strain DUN1, hits give low values 1.02 | locus YDL134C, strain PPH21, hits give low values 1.01 | locus YDL185W, strain tfp1, hits give low values 0.985 | locus YDL192W, strain arf1, hits give low values 0.99 | locus YDR001C, strain nth1, hits give low values 0.99 | locus YDR069C, strain doa4, hits give low values 0.992 | locus YDR101C, strain arx1, hits give low values 1.02 | locus YDR137W, strain rgp1, hits give low values 0.984 | locus YDR150W, strain NUM1, hits give low values 1.01 | locus YDR159W, strain sac3, hits give low values 0.977 | locus YDR162C, strain NBP2, hits give low values 1.01 | locus YDR195W, strain ref2 0.988 | locus YDR297W, strain sur2, hits give low values 0.989 | locus YDR318W, strain mcm21, hits give low values 0.991 | locus YDR334W, strain swr1, hits give low values 0.982 | locus YDR335W, strain msn5, hits give low values 0.981 | locus YDR388W, hits give low values 0.978 | locus YDR392W, strain spt3, hits give low values 0.928 | locus YDR502C, strain sam2, hits give low values 0.995 | locus YEL003W, strain gim4, hits give low values 0.998 | locus YEL037C, strain rad23, hits give low values 0.985 | locus YEL061C, strain CIN8 (second series), hits give low values 1.01 | locus YEL061C, strain CIN8, hits give low values 1.01 | locus YER015W, strain faa2, hits give low values 0.998 | locus YER016W, strain bim1, hits give low values 0.945 | locus YER110C, hits give low values 0.987 | locus YER111C, strain swi4, hits give low values 0.981 | locus YER155C, strain BEM2 (second series), hits give low values 1 | locus YER155C, strain BEM2, hits give low values 1.01 | locus YER167W, strain BCK2, hits give low values 0.996 | locus YFR010W, strain ubp6, hits give low values 1.01 | locus YGL078C, strain dbp3, hits give low values 0.976 | locus YGL086W, strain mad1, hits give low values 0.997 | locus YGL167C, strain pmr1, hits give low values 0.985 | locus YGL173C, strain kem1, hits give low values 0.998 | locus YGL227W, strain vid30, hits give low values 0.979 | locus YGL240W, strain doc1, hits give low values 1.01 | locus YGL248W, strain PDE1, hits give low values 1.03 | locus YGL253W, strain hxk2, hits give low values 0.986 | locus YGR135W, strain pre9, hits give low values 0.997 | locus YGR252W, strain gcn5, hits give low values 0.936 | locus YHR013C, strain ard1, hits give low values 0.927 | locus YHR027C, strain rpn1, hits give low values 1.01 | locus YHR030C, strain SLT2, hits give low values 1.01 and 0.989 | locus YHR079C, strain IRE1 (second series), hits give low values 0.989 | locus YHR079C, strain IRE1, hits give low values 0.991 | locus YHR094C, strain hxt1, hits give low values 0.991 | locus YHR129C, strain ARP1, hits give low values 1.01 | locus YHR142W, strain chs7, hits give low values 0.968 | locus YHR200W, strain rpn10, hits give low values 0.999 | locus YIL066C, strain RNR3, hits give low values 1.02 | locus YIL073C, strain SPO22, hits give low values 0.965 | locus YIL125W, strain kgd1, hits give low values 0.981 | locus YIR030C, strain dcg1, hits give low values 0.999 | locus YJL092W, strain hpr5, hits give low values 0.997 | locus YJL095W, strain BCK1 (second series), hits give low values 0.971 | locus YJL095W, strain BCK1, hits give low values 1.03 and 0.974 | locus YJL115W, strain asf1, hits give low values 0.983 | locus YJL129C, strain trk1, hits give low values 0.946 | locus YJL134W, strain LCB3, hits give low values 1.01 | locus YJL154C, strain vps35, hits give low values 0.97 | locus YJL164C, strain tpk1, hits give low values 0.991 | locus YJL166W, strain qcr8, hits give low values 1 | locus YJL168C, strain set2, hits give low values 0.992 | locus YJL187C, strain SWE1 (second series), hits give low values 1.03 | locus YJL187C, strain SWE1, hits give low values 0.986 | locus YJR043C, strain POL32, hits give low values 1.01 | locus YJR066W, strain TOR1, hits give low values 0.961
